Rows were chosen to be rich in hits. Some 3.1% of all compounds tested hit in one or more screens of this group.
ELG1 DNA repair – blocks ELG1-dependent DNA repair in HEK293T cells. AID 504467. actives 2.3% (n = 330,000). HEK293T ELG1-luciferase reporter, luminescence, 16 h; DNA damage induced by 5-fluorouridine. Potency, µM (series often up to 46.1 µM), without a hit: top-dose activity change, negative = inhibition, usual class: inhibitors; further: potency means the concentration at half of the fitted maximal effect; on the % scale 0 is the no-effect control and ±100 the full control effect; nearly all actives have a fitted effect of over 55% in size
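Reporter activity after DNA damage by 5-fluorouridine is monitored. Compound-treated cells incubate 16 hr at 37 °C, then ONE-Glo is added for 30 min before luminescence reading.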
BRCA1 expr up – activators of BRCA1 expression; MCF7-BRCA1-FFLuc reporter, luminescence, 48 h; response scale: scaled: vehicle 0%, 10 µM genistein 100%; Potency, µM (highest dose often 46.1 µM), without a hit: top-dose activation, hits mostly activators; actives 1.1% (n = 380,000); further: potency means the concentration at half of the fitted maximal effect; nearly all actives have a fitted effect of over 80% in size
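Cells: MCF7-BRCA1-FFLuc, 2000/well. Exposure: 48 h, 37 °C, 5% CO2. Read: luminescence, 15 min post-substrate. Controls: genistein 10 microM (maximal activation), DMSO (neutral).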
Nrf2 activator – activates Nrf2 signaling; AREc32 ARE-luciferase reporter (MCF7-derived line), luminescence, 24 h; Potency, µM (top dose mostly 46.1 µM), for the others: top-dose activation, most hits filed as activators; actives 0.31% (n = 410,000); AID 624171; further: potency means the concentration at half of the fitted maximal effect; % of control where 0% means no effect; nearly all actives have a fitted effect of over 65% in size
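ARE activation measured as luciferase luminescence (Steady-Glo, 30 min RT) in AREc32_Fluc cells after 24 hr compound exposure at 37 deg C, 5% CO2; cells seeded overnight at 1000/well in OPTI-MEM, 5% FBS.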
IL2 activator – activates IL-2 in a cell-based reporter assay. IL-2 activation reporter assay, cell-based qHTS; stimulated with anti-CD3/CD4/CD28 beads; in transgenic mouse T cells. activation, % (series mostly up to about 46 µM). actives 0.065% (n = 360,000). AID 652025; in the data active means activation above about 50%; inconclusive means mostly about 30% to 49%; further: 0% is about no effect
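Screening format: compound pinned onto unstimulated transgenic mouse T cells, 60 min incubation, then anti-CD3/anti-CD4/anti-CD28 bead stimulation for 18 hours at 37 degrees C, followed by EGFP and DsRed detection.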
The depositor's hits bear a star; [ ] = dose if it differs, or a comment. Unless noted, the call rests on the fitted dose curve; in most records, active means well fitted curve in the direction sought with a large enough effect; inconclusive means small, poorly fitted or top-dose-only effect, or another doubt; inactive means no such curve, though single readings can be large; an effect the other way counts as inactive or inconclusive.

Screening Cc1ccc(C(=O)c2c(N)c(C(=O)Nc3cccc(C(F)(F)F)c3)c3ccccn23)cc1 returned Nrf2 activator -1%.
`Cc1nc(-c2ccccn2)nc(SCC(=O)c2ccc(F)cc2)c1Cl` gave ELG1 DNA repair inconclusive, BRCA1 expr up 0%, Nrf2 activator 3% and IL2 activator -2.
C=CC[n+]1ccc2ccccc2c1C was read as ELG1 DNA repair -20%, BRCA1 expr up 1%, Nrf2 activator 0% and IL2 activator -1.
For COc1ccc(C(=O)/C=C/C(=O)N(Cc2ccc3c(c2)OCO3)C(C(=O)NC2CCCCC2)c2ccncc2)c(O)c1 (configuration not stated) the results were ELG1 DNA repair 7.3µM*, BRCA1 expr up -80%, Nrf2 activator 9% and IL2 activator -1.
`CC(=O)c1c(C)[nH]c(C(=O)CN2CCN(S(=O)(=O)c3ccccc3F)CC2)c1C` gave ELG1 DNA repair 12µM*, BRCA1 expr up -36%, Nrf2 activator 6% and IL2 activator 0.
`Cc1cc(C)cc(-n2nnc3ccccc3c2=O)c1` gave BRCA1 expr up 0%, Nrf2 activator 7% and IL2 activator 1.
For NS(=O)(=O)c1cccc(NC(=O)CCSc2ccccc2Cl)c1 the results were ELG1 DNA repair inconclusive, BRCA1 expr up 10µM*, Nrf2 activator 1% and IL2 activator 0.
For O=[N+]([O-])c1ccc(/C=N/NC(=S)Nc2ccc(Cl)cc2Cl)s1 the results were ELG1 DNA repair 8.2µM*, BRCA1 expr up -65%, Nrf2 activator -3% and IL2 activator -1.
Screening CCC1CCCCN1S(=O)(=O)c1ccc(NC(=O)c2cccs2)cc1 (configuration not stated) returned ELG1 DNA repair 21µM*, BRCA1 expr up -55%, Nrf2 activator -1% and IL2 activator -3.
`CN(CC(=O)Nc1cccc(F)c1)C(=O)c1ccccc1Sc1ccccc1C#N` gave ELG1 DNA repair 16µM*, BRCA1 expr up -16%, Nrf2 activator -1% and IL2 activator 0.
`CCN(CC)S(=O)(=O)c1ccc(Cl)c(NC(=O)COC(=O)c2c(C)noc2C)c1` gave ELG1 DNA repair 18µM*, BRCA1 expr up -32%, Nrf2 activator 3% and IL2 activator -2.
CC(=O)N1c2ccc(S(=O)(=O)NCCC(=O)Nc3ccc(Br)c(C)c3)cc2CC1C (configuration not stated) was read as Nrf2 activator 4%.
For COc1ccc(OC)c(N/C(C)=C/C(=O)c2ccncc2)c1 the results were ELG1 DNA repair inconclusive, BRCA1 expr up -2%, Nrf2 activator 0% and IL2 activator 1.
For CC[C@]12c3[nH]c4ccc(Cl)cc4c3CCN1C(=O)[C@@H](CC(=O)NCc1cccc(C(F)(F)F)c1)C[C@@H]2C(=O)N1CCN(C(=O)c2ccco2)CC1 the results were ELG1 DNA repair 13µM*, BRCA1 expr up -72%, Nrf2 activator -1% and IL2 activator -1.
For O=S(=O)(c1cc(Br)ccc1Br)N1CCCCCC1 the results were ELG1 DNA repair 14%, BRCA1 expr up -35%, Nrf2 activator -1% and IL2 activator 4.
For Oc1ccc(Nc2nc(-c3ccccc3F)nc3ccccc23)cc1 the results were ELG1 DNA repair -3%, BRCA1 expr up -3%, Nrf2 activator -1% and IL2 activator -3.
For c1nc(N2CCN(Cc3ccc4c(c3)OCO4)CC2)c2[nH]cnc2n1 the results were ELG1 DNA repair inconclusive, BRCA1 expr up 0%, Nrf2 activator -1% and IL2 activator -2.
Screening COc1cccc(NC(=O)N2CCC(n3c(C)nc4cccnc43)CC2)c1 returned Nrf2 activator 1%.
Screening CCS(=O)(=O)N1CCC(c2nc(-c3ccc(C)cc3)no2)CC1 returned ELG1 DNA repair inconclusive, BRCA1 expr up 30%, Nrf2 activator 2% and IL2 activator 2.
Screening Cc1ccc2nc(-c3ccc(Cl)c(NC(=O)COc4ccc(C(C)C)cc4)c3)oc2c1 returned Nrf2 activator 6%.
For Cc1[nH]n(C(N)=S)c(=O)c1N=Nc1cccc(C(F)(F)F)c1 the results were ELG1 DNA repair inconclusive, BRCA1 expr up inconclusive, Nrf2 activator 0% and IL2 activator -4.
Screening O=C(CNc1cccc(S(=O)(=O)N2CCCC2)c1)Nc1cccc(C(F)(F)F)c1 returned ELG1 DNA repair 9.2µM*, BRCA1 expr up -64%, Nrf2 activator 6% and IL2 activator 0.
Screening CCCc1cc(N2CCN(c3cc(Cl)ccc3C)CC2)n2cnnc2n1 returned Nrf2 activator 3%.
Screening Cc1nc(-c2ccccc2)[nH]c(=O)c1Oc1ccc(Cl)cc1Cl returned ELG1 DNA repair 8.2µM*, BRCA1 expr up -8%, Nrf2 activator -1% and IL2 activator 1.
`Cc1ccc2nc(NC(=O)CSc3nccn3Cc3ccc(Cl)cc3)sc2c1` gave Nrf2 activator -1%.
COc1ccc(CCNc2ccc(N3C(=O)CC(C)C3=O)cc2[N+](=O)[O-])cc1 (configuration not stated) was read as ELG1 DNA repair -29%, BRCA1 expr up -25%, Nrf2 activator 0% and IL2 activator -1.
Screening O=C(C[n+]1cc(-c2ccccc2)n2c1CCCCC2)c1ccc(Br)cc1 returned ELG1 DNA repair inconclusive, BRCA1 expr up -44%, Nrf2 activator 0% and IL2 activator 0.
`COc1cccc(NC(=O)Cn2c(=O)n(-c3ccc(CC(=O)NCC4CCCO4)cc3)c(=O)c3ccccc32)c1` (configuration not stated) gave BRCA1 expr up 2% and Nrf2 activator -1%.
C[C@H](NC(=O)c1ccccc1)C(=O)Nc1nc(-c2ccccn2)cs1 was read as ELG1 DNA repair 7.3µM*, BRCA1 expr up -37%, Nrf2 activator -1% and IL2 activator -1.
CC[C@]12c3[nH]c4ccc(Cl)cc4c3CCN1C(=O)[C@@H](CC(=O)NCc1cccc(C(F)(F)F)c1)C[C@@H]2C(=O)N1CCN(C(=O)C2CC2)CC1 was read as ELG1 DNA repair inconclusive, BRCA1 expr up -69%, Nrf2 activator -1% and IL2 activator -1.
`COc1ccnc(Oc2ccccc2)c1C(=O)N/C=N/OCc1ccc(F)cc1Cl` gave ELG1 DNA repair 18µM*, BRCA1 expr up -71%, Nrf2 activator 1% and IL2 activator -3.
O=C(Nc1cccc(Cl)c1)C1CCN(S(=O)(=O)Cc2ccccc2)CC1 was read as Nrf2 activator 1%.
For COc1ccccc1CCNC(=O)CCCn1c(=O)c2cccn2c2cccnc21 the results were Nrf2 activator 0%.
For COc1ccc(-c2ccc(NC(=O)c3ccc(Br)o3)cc2)nn1 the results were ELG1 DNA repair inconclusive, BRCA1 expr up 4µM*, Nrf2 activator 3% and IL2 activator 0.
COCCNC(=O)c1cc2oc3ccccc3c2n1C was read as ELG1 DNA repair inconclusive, BRCA1 expr up 10µM*, Nrf2 activator 3% and IL2 activator -3.

Screens from PubChem BioAssay.
